Assay results published in the supplement of paper PMC11732987, “Enantioselective OTUD7B fragment discovery through chemoproteomics screening and high-throughput optimisation” (Communications Chemistry, 2025).

Columns and labels:
Test in all cases: log2 ratio of Biotin-Ahx-Ub-VS probe labelling (fragment/DMSO); higher = less target engagement (more negative = stronger competition), active = hit call of the paper (q ≤ 0.05, log2 ratio ≤ -1)
Conditions in all cases: compound concentration: 200 uM; treatment time: 3 h
[1] = target: T1, USP19 (UniProt O94966)
T1 sequence (whole entry): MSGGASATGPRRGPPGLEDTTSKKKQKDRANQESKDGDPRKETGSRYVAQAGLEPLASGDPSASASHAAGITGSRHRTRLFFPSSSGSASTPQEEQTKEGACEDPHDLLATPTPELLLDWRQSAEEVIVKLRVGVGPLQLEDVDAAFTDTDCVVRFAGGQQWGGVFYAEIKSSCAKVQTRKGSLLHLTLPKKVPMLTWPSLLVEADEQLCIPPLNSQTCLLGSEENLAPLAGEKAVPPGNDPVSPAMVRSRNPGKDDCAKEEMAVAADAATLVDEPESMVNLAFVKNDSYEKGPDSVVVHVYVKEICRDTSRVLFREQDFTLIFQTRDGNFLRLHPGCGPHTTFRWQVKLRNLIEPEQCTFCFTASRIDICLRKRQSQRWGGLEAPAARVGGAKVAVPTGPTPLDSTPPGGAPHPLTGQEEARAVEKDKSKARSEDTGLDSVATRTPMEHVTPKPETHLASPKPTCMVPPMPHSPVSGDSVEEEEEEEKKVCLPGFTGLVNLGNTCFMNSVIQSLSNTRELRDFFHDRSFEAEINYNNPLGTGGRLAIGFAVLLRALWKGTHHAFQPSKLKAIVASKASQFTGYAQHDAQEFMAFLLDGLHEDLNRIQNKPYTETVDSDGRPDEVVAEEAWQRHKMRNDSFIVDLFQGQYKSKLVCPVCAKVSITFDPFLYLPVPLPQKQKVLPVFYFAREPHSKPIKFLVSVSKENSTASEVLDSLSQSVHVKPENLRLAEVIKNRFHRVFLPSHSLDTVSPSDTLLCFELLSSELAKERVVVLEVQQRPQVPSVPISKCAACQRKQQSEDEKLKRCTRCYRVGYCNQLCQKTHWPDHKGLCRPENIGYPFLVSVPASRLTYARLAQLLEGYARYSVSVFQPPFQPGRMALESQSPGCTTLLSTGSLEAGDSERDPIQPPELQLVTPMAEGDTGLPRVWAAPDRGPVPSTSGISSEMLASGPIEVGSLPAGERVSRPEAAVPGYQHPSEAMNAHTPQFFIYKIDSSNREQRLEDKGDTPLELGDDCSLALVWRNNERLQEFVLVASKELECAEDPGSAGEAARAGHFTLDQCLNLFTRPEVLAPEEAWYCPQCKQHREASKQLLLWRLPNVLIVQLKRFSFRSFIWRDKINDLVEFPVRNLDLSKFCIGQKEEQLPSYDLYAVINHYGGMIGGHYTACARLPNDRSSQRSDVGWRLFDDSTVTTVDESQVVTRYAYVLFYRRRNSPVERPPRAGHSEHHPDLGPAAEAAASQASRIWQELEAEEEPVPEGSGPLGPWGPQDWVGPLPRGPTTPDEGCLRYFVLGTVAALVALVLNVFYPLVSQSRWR
How it was run: (§1)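 HEK293T lysate in Tris/CHAPS/IGEPAL buffer with protease inhibitors (495 µg per sample) was given fragment at 200 µM or vehicle for 3 h, in triplicate. It then received Biotin-Ahx-Ub-VS at 0.5 µM final for 1 h. Labelled DUBs were NeutrAvidin-enriched, digested with LysC and trypsin, and run by diaPASEF LC-MS/MS. Values are average log2 fragment/vehicle ratios by unpaired t-test on global-median-normalised Spectronaut quantities of proteins with ≥2 unique peptides.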

[2] = target: USP24 (UniProt Q9UPU5)
How it was run: as §1

[3] = target: T2, USP25 (UniProt Q9UHP3)
T2 sequence (whole entry): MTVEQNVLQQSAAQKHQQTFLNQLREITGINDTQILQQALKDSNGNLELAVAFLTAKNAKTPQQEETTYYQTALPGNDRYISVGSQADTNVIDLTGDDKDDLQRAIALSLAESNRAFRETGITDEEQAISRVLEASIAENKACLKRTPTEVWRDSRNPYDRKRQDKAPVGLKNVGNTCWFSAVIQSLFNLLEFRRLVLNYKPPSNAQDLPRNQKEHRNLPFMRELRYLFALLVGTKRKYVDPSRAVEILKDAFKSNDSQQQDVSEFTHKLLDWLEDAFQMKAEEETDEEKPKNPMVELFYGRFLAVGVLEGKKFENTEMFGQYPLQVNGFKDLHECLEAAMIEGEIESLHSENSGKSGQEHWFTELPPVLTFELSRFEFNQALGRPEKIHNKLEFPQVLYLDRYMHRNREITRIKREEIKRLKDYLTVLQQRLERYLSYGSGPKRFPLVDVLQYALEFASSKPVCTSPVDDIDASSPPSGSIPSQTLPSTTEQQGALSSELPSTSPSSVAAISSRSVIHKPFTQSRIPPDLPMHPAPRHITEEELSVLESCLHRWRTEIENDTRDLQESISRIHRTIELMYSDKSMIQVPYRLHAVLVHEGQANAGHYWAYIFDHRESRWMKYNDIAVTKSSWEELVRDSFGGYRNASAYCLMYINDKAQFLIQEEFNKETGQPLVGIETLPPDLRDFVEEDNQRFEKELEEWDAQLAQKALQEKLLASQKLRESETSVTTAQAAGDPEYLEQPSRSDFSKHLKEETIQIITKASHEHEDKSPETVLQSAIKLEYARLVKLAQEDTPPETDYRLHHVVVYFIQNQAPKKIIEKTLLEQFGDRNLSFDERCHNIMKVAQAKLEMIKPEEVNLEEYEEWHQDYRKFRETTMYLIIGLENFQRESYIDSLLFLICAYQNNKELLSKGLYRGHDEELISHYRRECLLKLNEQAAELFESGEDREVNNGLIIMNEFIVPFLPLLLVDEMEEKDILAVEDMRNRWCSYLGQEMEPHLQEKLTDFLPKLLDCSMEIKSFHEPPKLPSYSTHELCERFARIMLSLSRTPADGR
How it was run: as §1

[4] = target: T3, USP28 (UniProt Q96RU2)
T3 sequence (whole entry): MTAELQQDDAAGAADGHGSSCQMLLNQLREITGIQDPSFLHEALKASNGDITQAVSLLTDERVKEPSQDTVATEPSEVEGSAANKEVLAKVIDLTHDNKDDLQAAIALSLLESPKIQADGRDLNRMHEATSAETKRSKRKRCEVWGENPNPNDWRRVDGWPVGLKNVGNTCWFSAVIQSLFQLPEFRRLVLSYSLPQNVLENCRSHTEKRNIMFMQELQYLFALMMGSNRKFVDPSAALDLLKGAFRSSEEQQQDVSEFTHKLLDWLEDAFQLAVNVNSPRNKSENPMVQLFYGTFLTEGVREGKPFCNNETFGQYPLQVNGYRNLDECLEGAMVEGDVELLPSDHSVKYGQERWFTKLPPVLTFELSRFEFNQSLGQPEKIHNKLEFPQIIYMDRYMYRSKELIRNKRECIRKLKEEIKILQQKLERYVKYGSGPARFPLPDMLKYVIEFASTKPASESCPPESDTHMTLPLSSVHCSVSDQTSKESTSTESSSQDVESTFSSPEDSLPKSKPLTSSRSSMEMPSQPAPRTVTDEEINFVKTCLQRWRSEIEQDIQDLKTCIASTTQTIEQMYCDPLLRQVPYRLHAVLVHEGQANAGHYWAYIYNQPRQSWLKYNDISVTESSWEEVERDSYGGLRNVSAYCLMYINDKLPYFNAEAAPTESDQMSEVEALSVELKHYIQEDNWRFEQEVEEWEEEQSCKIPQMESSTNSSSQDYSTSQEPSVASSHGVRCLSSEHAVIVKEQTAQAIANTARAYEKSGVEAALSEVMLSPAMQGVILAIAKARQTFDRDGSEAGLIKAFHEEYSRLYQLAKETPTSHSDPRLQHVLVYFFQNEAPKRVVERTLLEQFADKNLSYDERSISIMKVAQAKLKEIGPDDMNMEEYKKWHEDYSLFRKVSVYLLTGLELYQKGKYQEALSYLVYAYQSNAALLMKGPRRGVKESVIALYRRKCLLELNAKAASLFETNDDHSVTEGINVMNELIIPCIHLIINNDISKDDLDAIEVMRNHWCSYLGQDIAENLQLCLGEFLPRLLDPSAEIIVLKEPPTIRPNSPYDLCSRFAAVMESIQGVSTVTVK
How it was run: as §1

Measured: log2 ratio of Biotin-Ahx-Ub-VS probe labelling

Chain of USP24 (Q9UPU5 whole entry): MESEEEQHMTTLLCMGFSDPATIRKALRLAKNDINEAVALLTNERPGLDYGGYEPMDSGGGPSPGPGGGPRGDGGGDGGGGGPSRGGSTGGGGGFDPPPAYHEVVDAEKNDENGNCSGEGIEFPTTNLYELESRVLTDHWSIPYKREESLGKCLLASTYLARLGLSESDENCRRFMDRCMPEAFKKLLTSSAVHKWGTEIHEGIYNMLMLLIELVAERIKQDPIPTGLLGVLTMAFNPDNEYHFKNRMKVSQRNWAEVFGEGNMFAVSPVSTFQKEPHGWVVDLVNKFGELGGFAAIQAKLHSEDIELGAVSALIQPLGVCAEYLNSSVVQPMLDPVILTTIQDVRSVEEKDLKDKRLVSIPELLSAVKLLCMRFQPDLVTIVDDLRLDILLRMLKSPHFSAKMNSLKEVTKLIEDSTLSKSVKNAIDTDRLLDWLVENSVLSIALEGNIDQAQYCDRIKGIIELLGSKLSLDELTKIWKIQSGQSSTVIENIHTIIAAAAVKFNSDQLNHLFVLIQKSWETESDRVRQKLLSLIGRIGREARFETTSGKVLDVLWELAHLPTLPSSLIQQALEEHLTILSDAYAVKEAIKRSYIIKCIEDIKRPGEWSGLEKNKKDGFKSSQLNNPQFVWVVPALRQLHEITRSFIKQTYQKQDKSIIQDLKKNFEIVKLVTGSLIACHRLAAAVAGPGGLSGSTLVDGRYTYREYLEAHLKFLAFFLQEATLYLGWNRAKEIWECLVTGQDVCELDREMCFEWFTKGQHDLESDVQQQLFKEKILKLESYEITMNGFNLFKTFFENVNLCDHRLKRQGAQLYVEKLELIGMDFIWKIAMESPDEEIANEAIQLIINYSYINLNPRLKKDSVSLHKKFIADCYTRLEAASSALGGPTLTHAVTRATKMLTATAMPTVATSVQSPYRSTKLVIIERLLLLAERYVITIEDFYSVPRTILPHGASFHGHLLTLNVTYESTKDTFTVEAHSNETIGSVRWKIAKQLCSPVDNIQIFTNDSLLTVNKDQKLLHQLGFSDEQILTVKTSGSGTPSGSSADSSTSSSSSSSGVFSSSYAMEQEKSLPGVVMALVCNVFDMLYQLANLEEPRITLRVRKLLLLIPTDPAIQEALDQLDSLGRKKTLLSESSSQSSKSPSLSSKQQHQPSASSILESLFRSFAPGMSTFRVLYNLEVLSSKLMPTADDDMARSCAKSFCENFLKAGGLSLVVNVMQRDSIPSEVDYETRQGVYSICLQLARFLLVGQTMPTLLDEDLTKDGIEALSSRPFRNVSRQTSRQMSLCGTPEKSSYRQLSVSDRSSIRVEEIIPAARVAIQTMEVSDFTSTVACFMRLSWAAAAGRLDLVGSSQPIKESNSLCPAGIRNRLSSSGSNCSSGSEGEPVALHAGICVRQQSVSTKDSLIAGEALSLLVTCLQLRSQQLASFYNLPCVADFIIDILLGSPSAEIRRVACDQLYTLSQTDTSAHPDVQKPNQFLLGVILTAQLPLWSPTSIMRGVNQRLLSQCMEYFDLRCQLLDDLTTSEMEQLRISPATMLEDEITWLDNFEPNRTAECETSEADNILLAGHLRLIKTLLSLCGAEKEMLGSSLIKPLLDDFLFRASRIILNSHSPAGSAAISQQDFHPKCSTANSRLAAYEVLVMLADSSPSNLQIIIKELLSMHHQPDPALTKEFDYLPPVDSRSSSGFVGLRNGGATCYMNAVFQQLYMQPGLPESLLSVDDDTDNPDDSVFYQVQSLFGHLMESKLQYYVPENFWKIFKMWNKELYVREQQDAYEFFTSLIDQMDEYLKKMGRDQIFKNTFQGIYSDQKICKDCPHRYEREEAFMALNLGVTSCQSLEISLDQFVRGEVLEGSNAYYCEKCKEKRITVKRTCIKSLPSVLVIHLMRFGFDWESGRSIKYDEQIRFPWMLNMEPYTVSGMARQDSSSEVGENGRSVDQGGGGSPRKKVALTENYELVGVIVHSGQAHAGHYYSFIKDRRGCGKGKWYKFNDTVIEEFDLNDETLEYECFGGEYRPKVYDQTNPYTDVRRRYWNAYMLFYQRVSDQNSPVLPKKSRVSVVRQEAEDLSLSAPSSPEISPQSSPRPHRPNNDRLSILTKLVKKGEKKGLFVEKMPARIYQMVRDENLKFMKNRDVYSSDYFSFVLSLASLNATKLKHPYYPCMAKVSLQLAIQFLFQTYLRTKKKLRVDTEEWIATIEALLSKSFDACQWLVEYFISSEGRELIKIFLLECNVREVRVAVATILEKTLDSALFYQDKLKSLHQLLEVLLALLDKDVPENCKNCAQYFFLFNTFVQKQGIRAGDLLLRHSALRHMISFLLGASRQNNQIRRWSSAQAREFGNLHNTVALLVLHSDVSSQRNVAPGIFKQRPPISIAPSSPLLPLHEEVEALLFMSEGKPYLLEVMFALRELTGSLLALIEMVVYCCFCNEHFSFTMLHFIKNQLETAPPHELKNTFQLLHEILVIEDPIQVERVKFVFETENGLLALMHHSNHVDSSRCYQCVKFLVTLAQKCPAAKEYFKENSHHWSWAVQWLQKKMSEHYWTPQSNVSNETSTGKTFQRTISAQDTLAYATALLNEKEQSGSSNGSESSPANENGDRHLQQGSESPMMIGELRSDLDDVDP

Cc1ccc(CN(CCO)C(=O)CCl)cc1
inactive: [1] -0.37 | [2] -0.445 | [3] -0.431 | [4] -0.569
